# PubChem BioAssay AID624134 (Broad Institute, 2012)
# Hit rate of the full screen: of about 1,600 compounds, about 1,100 (69%) were called active. So high a share suggests a set chosen from earlier hits. The list is a sample of the results. Measured potencies and affinities stand elsewhere. Results filed as inconclusive are left out. Values without a mark were called inactive.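 How the source made its calls: active means signal drop with fitted half-maximal concentration no higher than twice the top valid tested concentration; inconclusive means flat curve with 30 to 70% signal loss, or poor fit; inactive means the rest, including signal rises and flat curves within 30%.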 Non-standard residues stand in square brackets, D forms with d. Residues, ends and D or L forms follow the SMILES beside them. *: point of attachment. Ac5c = NC1(C(=O)O)CCCC1; Cbz = O=C(OCc1ccccc1)*
# Assay: loss of viability in HepG2 cells – cell-based, CellTiter-Glo, cherry-picked, cytotoxicity control for Shn3 inhibitor project, dose response (AID 624134);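 further: 0% = median of neutral control wells and -100% = median of positive control wells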
# Settings: CellTiter-Glo ATP luminescence, 48 h; series mostly up to 35 µM; activity change, negative = cytotoxicity: at the top concentration
row,SMILES,"activity change, negative = cytotoxicity [%]"
1,Cc1ccc(-c2nc3cccnc3o2)cc1NC(=O)COc1ccc(C(C)(C)C)cc1,-27.5
2,CC(C)CCC(C(=O)O)C(C)CC(=O)NNC(=O)c1ccco1 (configuration not stated),-2.17
3,CC(C)(C)N(Cc1ccccc1)C(=O)COC(=O)CCc1c[nH]c2ccccc12,-8.24
4,CCCCCCN1C[C@H](n2cc(-c3ccc(F)cc3)nn2)[C@@H](O)C[C@@H]1c1ccc(Cl)cc1,-62.3
5,CC(=O)N1c2ccc(S(=O)(=O)N3CCC(C(=O)N4CCN(c5cc(Cl)ccc5C)CC4)CC3)cc2CC1C (configuration not stated),1.7
6,Cc1cccc(C)c1NC(=O)CN(C)C(=O)c1cc(S(=O)(=O)N(C)C)ccc1N1CCCC1,5.64
7,CCN(c1ccccc1)S(=O)(=O)c1ccc(Cl)c(NC(=O)CN(C)Cc2cccc(F)c2)c1,-10.9
8,Oc1c(C(c2cccs2)N2CCC3(CC2)OCCO3)sc2ncnn12 (configuration not stated),-1.02
9,CCOC(=O)/C(=C\c1ccc([N+](=O)[O-])cc1)C(=O)c1cc(C(C)=O)c(Nc2ccccc2)s1,-7.79
10,CCOC(=O)c1[nH]c(C)c(/C(O)=C2\C(=O)C(=O)N(CCCN3CCOCC3)C2c2cccs2)c1C (configuration not stated),0.789
11,CN1C(=O)c2cccc(NCCCCCCN3C(=O)c4ccccc4C3=O)c2C1=O,-5.25
12,Cc1ccc(C)c(N2CCN(S(=O)(=O)c3ccc4[nH]c(=O)ccc4c3)CC2)c1,3.47
13,Nc1cc(=O)[nH]c(SCC(=O)Nc2cccc([N+](=O)[O-])c2)n1,-5.8
14,CC1Cc2ccccc2N1Cc1cccc(S(=O)(=O)N(C)C)c1 (configuration not stated),-3.11
15,Cc1cccc(-c2noc(CN(C(=O)C(c3ccccc3)c3ccccc3)C(C)C)n2)c1,-14.7
16,CCCCNc1cccc2c1S(=O)(=O)N(CCCC)CC(COCc1ccccc1)O2 (configuration not stated),-6.62
17,C=CCn1c(C)cc(C(=O)CN2C(=O)c3ccccc3S2(=O)=O)c1C,-11.7
18,CC(NNC(=S)N1CCN(c2ccccn2)CC1)c1nccc2ccccc12 (configuration not stated),-14.5
19,CCOC(=O)C1=C(C)N(CCCC(=O)O)C(=O)NC1c1ccc2ccccc2c1 (configuration not stated),-2.41
20,CC1Cc2cc(S(=O)(=O)N3CCC(C(=O)N4CCN(c5ccccc5F)CC4)CC3)ccc2N1C(=O)C1CC1 (configuration not stated),-1.82
21,CC(=O)N1c2ccc(S(=O)(=O)N3CCC(C(=O)N4CCN(c5ccccc5F)CC4)CC3)cc2CC1C (configuration not stated),4.49
22,CC(=O)Oc1ccc(OC(C)=O)c(SCCCCCCl)c1,-11.1
23,CN1/C(=C\C(=O)CN2C(=O)NC3(CCCCCC3)C2=O)C(C)(C)c2ccccc21,-23
24,Cc1ccc(N2C(=O)c3cccc4c([N+](=O)[O-])ccc(c34)C2=O)c2cccnc12,-22

row,SMILES,"activity change, negative = cytotoxicity [%]"
1,O=C(N[C@@H]1C/C=C\C[C@H](CC(=O)N(CCO)Cc2ccccc2)C(=O)NC[C@@H](c2ccccc2)OC1=O)OCC1c2ccccc2-c2ccccc21,-27
2,CN(CC(=O)Nc1cc(S(=O)(=O)N2CCCC2)ccc1Cl)Cc1ccc2c(c1)OCO2,-8.05
3,Cc1ccc(NC(=O)NCCCN2CCOCC2)cc1,4.85
4,CC12CC(O)C3c4ccc(O)cc4CCC3C1CCC2=O (configuration not stated),-11.4
5,CCCCCOC(=O)c1[nH]c2c(c1C)C(=O)CC(c1ccco1)C2 (configuration not stated),-17.9
6,CCOC(=O)CNC(=O)C1(NC(=O)CNC(=O)OCc2ccccc2)CCCC1 (Cbz-Gly-[Ac5c]-Gly-OEt),1.52
7,CCC(C)[C@H]1CNC(=S)N1CCc1cc(C(F)(F)F)cc(C(F)(F)F)c1 (some centres not stated),-12.5
8,CC(C)N=C(N)N=C(N)Nc1ccc(Cl)cc1,-14.4
9,Cc1cc(C)cc(C(=O)NCC(=O)OCC(=O)NCC(F)(F)F)c1,-10.9
10,CSC1SCC2C(=O)N(C)C(C(C)C)C(=O)OCC(NC(=O)c3cnc4ccccc4n3)C(=O)NC(C)C(=O)N(C)C1C(=O)N(C)C(C(C)C)C(=O)OCC(NC(=O)c1cnc3ccccc3n1)C(=O)NC(C)C(=O)N2C (configuration not stated),-23.9
11,O=C1ON=C(c2ccccc2)/C1=C/c1ccc(-c2ccccc2[N+](=O)[O-])o1,-7.62
12,Cc1cc(C(=O)COC(=O)c2ccccc2O)c(C)n1Cc1cccs1,0.392
13,COc1ccc2c(CC(=O)OCC(=O)N(C)c3c(N)n(Cc4ccccc4)c(=O)[nH]c3=O)coc2c1,0.984
14,CC(Oc1ccc(F)cc1)C(=O)N(CCC1=CCCCC1)c1c(N)n(Cc2ccccc2)c(=O)[nH]c1=O (configuration not stated),-32.6
15,Cn1cccc1Cc1nnc(SCC(=O)NCCc2ccccc2)n1-c1ccc(F)cc1,-2.41
16,CCCOc1ccccc1C1CC(=O)Nc2cc3c(cc21)OCCO3 (configuration not stated),-16.2
17,COc1cc(C#Cc2c(-c3cncn3C)n(C)c3ccc(-c4ccc(OC)nc4)cc23)cc(OC)c1,-10
18,O=C(c1n[nH]c(=O)c2ccccc12)N1CCN(C2c3ccccc3-c3ccccc32)CC1,-7.71
19,Cn1cc(CN(CCO)Cc2cccs2)c(-c2cccc(Cl)c2)n1,-1.41
20,Cc1noc(C)c1COC(=O)[C@@H](NC(=O)c1ccccc1)C(C)C,2.94
21,COc1ccc(CN(C(=O)CSc2nnc(-c3ccc(F)cc3)o2)c2ccc(F)cc2)cc1,-3.67
22,Fc1ccccc1N1CCN(Cc2nc(-c3ccccc3)no2)CC1,-9.95
23,O=C(Nc1cc2c3c(c1)C1CCCC1CN3CC1CCCC21)c1ccc([N+](=O)[O-])cc1 (configuration not stated),-8.21
